Measured values from PubChem BioAssay.
Records with an inconclusive call do not appear. Calls of active or inactive are those of the source.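 Rule for the calls, unless noted: active = response below a set limit, under 55% cells CD8-positive and vesicle-bound, and CD8 cells' 90th-percentile brightness under 279; inactive = the rest.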

What was measured:
[1] = yeast TOR pathway RPL19A-GFP modulators, primary screen, cell-based, S. cerevisiae, multiplex flow cytometry (AID 1862; in the data active = percent of DMSO control GFP below about 86%;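 note: lower values mimic rapamycin by blocking the RPL19A rise seen in DMSO cells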); details: S. cerevisiae RPL19A-GFP strain, flow cytometry fluorescence, 3 h; at 10 µM; stronger effect = lower value
[2] = modulators of MEP2-GFP levels in yeast, primary screen, S. cerevisiae, multiplex flow cytometry (AID 1867;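 active = GFP response, as percent of the DMSO control, above the screen-wide mean plus 3 SD, about 139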;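 note: median GFP channel fluorescence of barcode-gated MEP2-GFP cells measured by flow cytometry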); details: S. cerevisiae MEP2-GFP strain, 3 h, at 10 µM, stronger effect = higher value, 100% means same as DMSO wells
[3] = modulators of CIT2-GFP expression in yeast, primary screen, S. cerevisiae, GFP fusion, multiplex flow cytometry (AID 1870;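 active = percent response above a set limit, the screen-wide mean plus 3 SD, cut at about 130% in these data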;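 note: barcoded CIT2-GFP strain pooled with four other GFP strains with rapamycin as positive control; median GFP fluorescence per well over plate mean of DMSO wells so 100% = DMSO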); details: 3 h, at 10 µM, stronger effect = higher value
[4] = modulators of LAP4-GFP expression in yeast, primary screen, S. cerevisiae, multiplex flow cytometry (AID 1873;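 active = GFP signal, as percent of the solvent control, above the screen mean plus 3 SD, about 149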); details: 3 h, at 10 µM, stronger effect = higher value
[5] = modulators of AGP1-GFP expression in yeast TOR pathway, primary screen, cell-based, multiplex flow cytometry, S. cerevisiae (AID 1887;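 active = GFP signal above the screen-wide mean plus 3 SD, that is over about 124.5% of the solvent control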;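 note: AGP1-GFP fusion strain of S. cerevisiae within a five-strain barcoded multiplex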); details: 3 h, at 10 µM, stronger effect = higher value
[6] = inhibitors of CD8+ T cell-vesicle binding, pilot screen, LFA-1/ICAM-1 modulator project, MLPCN validation set, flow cytometry (AID 2523); details: 2C mouse CD8+ T cells, at 7 µM, stronger effect = lower value; double positive events: measured here: CD8+/vesicle+ event percentage;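 for vesicle binding response: mean PE anti-B7-1 fluorescence of CD8+ cells relative to row control; 100% = QL9-loaded vesicles with DMSO vehicle in the same plate row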
[7] = biological target: Integrin beta-1 (Homo sapiens) + Integrin alpha-4 (Homo sapiens) (UniProt P13612+P05556); assay: inhibition of HUTS-21 binding to VLA-4, pilot screen, VLA-4 allosteric modulator project, U937 cells, HUTS-21 mAb, flow cytometry, validation set (AID 2674;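 active = inhibition above 50%, about 3 SD of the validation set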;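 note: antibody binding induced by the VLA-4 ligand LDV present at three times its Kd; 0% = LDV ligand with antibody and no compound and 100% = antibody without LDV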); details: HUTS-21 LIBS mAb binding, at 6.7 µM, stronger effect = higher value, binding induced by LDV ligand
Chain of Integrin beta-1 (Homo sapiens) + Integrin alpha-4 (Homo sapiens) (P05556 whole entry, looked up): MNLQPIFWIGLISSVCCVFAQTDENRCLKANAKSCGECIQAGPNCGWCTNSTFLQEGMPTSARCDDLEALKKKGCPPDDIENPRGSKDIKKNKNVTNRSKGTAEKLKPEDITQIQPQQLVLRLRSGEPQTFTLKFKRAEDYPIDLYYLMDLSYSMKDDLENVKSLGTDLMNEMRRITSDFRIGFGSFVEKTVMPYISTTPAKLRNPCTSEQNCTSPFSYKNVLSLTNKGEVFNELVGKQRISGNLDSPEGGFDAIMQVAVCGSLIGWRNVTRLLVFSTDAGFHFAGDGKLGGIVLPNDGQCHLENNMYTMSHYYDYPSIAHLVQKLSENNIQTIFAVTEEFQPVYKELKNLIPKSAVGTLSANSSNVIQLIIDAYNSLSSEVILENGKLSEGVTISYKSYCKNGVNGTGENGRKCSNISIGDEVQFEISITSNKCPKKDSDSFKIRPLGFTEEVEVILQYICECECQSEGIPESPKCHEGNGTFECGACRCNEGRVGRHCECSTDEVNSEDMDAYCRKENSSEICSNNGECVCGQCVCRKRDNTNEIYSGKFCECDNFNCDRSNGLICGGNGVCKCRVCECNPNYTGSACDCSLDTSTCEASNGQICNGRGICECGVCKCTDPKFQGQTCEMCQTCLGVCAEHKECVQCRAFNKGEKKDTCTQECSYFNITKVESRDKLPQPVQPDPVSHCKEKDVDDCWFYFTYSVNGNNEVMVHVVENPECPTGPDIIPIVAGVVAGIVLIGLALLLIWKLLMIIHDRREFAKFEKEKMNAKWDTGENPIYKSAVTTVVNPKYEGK
Chain of Integrin beta-1 (Homo sapiens) + Integrin alpha-4 (Homo sapiens) (P13612 whole entry, looked up): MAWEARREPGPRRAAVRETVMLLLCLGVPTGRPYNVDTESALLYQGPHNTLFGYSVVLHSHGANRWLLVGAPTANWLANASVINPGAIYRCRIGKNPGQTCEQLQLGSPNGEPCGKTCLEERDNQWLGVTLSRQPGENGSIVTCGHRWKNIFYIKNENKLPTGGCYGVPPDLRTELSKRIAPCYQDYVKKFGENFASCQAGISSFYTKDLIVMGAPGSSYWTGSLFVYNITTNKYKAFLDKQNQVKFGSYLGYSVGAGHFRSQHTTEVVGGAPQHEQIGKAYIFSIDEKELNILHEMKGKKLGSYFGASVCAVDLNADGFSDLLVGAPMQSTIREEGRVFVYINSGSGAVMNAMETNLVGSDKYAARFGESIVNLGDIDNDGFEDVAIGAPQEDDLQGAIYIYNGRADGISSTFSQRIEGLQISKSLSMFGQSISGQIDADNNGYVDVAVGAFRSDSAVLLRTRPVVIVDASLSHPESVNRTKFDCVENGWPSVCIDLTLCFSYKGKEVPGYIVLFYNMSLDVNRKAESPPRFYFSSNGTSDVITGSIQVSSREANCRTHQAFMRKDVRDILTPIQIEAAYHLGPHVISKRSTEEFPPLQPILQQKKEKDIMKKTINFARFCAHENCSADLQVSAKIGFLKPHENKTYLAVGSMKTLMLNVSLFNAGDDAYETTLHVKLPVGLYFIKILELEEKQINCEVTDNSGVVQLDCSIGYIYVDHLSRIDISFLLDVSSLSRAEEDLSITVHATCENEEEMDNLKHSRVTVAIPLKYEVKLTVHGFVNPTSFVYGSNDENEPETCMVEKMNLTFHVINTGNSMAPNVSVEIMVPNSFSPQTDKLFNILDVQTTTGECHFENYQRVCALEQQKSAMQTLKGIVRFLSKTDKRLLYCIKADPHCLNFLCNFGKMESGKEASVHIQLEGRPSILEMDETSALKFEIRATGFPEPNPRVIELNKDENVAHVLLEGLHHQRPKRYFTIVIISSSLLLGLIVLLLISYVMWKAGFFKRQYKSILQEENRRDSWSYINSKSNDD

[8] = superoxide lowering in aged yeast cells, pilot screen, validation compound set (AID 2706;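 active = superoxide response below 65% of plate, a cut near 3 SD across the whole screen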;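 note: yeast exposed to compound for one week at 30 degrees C before staining; 100% = mean of all compound wells on the same plate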); details: S. cerevisiae aging, superoxide DHE fluorescence; at 10 µM; stronger effect = lower value
[9] = biological target: Beta-adrenergic receptor kinase 1 (Homo sapiens) (UniProt P25098); assay: GRK2 binders displacing RNA aptamer, biochemical, validation, human GRK2, bead flow cytometry (AID 488806;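 active = aptamer binding inhibition above 30%, about 3 SD of noise from non-fluorescent compounds; inactive = inhibition at or below 30%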); details: bead-bound GRK2, FAM-aptamer displacement, at 10 µM, stronger effect = higher value
Chain of Beta-adrenergic receptor kinase 1 (Homo sapiens) (P25098 whole entry, looked up): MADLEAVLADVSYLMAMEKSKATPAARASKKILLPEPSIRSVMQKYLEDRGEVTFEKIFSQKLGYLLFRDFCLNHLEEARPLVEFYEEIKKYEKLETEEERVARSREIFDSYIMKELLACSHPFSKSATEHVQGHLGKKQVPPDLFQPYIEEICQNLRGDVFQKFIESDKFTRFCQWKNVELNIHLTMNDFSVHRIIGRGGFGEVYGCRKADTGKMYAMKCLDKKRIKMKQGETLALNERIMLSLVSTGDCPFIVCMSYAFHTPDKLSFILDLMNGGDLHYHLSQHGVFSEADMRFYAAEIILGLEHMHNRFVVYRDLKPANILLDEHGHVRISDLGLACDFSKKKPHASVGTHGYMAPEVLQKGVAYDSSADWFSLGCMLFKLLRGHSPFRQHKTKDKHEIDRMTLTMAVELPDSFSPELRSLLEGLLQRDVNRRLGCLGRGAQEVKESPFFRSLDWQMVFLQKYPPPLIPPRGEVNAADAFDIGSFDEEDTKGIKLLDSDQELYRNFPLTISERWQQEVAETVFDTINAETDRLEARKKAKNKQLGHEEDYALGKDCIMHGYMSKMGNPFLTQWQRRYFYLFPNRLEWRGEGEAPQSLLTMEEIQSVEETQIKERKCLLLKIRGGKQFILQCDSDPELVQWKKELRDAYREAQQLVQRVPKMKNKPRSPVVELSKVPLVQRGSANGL

[10] = biological target: Beta-2 adrenergic receptor (Homo sapiens) (UniProt P07550); assay: beta2AR agonists driving receptor internalization, pilot screen, cell-based, FAP fluorogen, flow cytometry, validation set (AID 504459;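 active = percent response above 42, roughly 3 SD of non-fluorescent test compounds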;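 note: agonist-driven loss of surface beta2AR via internalization measured by FAP dye flow cytometry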); details: Am2.2-beta2AR cells, FAP surface receptor flow cytometry; at 10 µM; stronger effect = higher value
Chain of Beta-2 adrenergic receptor (Homo sapiens) (P07550 whole entry, looked up): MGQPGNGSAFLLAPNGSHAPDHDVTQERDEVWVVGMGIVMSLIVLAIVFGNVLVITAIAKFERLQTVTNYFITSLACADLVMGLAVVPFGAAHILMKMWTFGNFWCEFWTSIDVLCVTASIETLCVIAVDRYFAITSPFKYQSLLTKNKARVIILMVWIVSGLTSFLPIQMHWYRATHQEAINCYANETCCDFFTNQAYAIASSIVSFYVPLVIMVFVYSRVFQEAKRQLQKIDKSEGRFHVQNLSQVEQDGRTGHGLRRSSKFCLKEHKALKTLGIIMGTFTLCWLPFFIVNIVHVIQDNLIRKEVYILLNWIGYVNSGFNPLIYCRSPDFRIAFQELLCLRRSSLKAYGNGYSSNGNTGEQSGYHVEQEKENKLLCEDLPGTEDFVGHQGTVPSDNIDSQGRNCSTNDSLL

[11] = biological target: AP-2 complex subunit beta (Homo sapiens) (UniProt P63010); assay: inhibitors of arrestin peptide binding to AP2, pilot screen, biochemical, validation set, GST-AP2 beads, flow cytometry (AID 504541;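 active = inhibition above 54%, about 3 SD of non-fluorescent compounds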;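 note: AP2 carries R879A mutation and is captured from E. coli lysate; bead-bound FITC arrestin peptide fluorescence measuring arrestin peptide binding to AP2; 0% = DMSO wells and 100% = excess unlabeled arrestin peptide control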); details: FITC arrestin peptide, at 10 µM, stronger effect = higher value, AP2 beta2 appendage fragment, R879A mutant
Chain of AP-2 complex subunit beta (Homo sapiens) (P63010 whole entry, looked up, the tested form may be a part, one chain of several): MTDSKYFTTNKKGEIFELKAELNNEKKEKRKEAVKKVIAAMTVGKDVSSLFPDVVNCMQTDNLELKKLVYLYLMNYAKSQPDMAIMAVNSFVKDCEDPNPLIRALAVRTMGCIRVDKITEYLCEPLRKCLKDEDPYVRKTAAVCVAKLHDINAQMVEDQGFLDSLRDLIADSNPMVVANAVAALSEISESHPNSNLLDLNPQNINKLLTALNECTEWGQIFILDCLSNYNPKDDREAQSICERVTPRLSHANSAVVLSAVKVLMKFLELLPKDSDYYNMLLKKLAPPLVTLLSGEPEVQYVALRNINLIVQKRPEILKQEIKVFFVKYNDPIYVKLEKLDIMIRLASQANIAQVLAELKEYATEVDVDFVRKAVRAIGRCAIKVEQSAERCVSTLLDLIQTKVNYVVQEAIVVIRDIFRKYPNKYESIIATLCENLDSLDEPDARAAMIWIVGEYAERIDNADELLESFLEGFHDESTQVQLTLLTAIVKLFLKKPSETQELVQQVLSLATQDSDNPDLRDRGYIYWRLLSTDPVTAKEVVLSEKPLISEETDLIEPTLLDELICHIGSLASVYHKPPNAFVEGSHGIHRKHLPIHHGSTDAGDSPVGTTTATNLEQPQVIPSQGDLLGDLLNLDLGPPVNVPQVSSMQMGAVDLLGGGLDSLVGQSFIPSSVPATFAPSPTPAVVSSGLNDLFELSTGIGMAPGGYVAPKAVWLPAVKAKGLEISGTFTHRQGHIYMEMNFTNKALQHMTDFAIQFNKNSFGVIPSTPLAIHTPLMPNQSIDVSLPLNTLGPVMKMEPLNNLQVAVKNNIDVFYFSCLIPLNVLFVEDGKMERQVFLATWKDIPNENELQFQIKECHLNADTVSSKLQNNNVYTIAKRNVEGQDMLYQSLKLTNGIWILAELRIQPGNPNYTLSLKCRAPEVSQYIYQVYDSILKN

[12] = yeast V-ATPase proton transport modulators, S. cerevisiae, pHLuorin, HTS validation (AID 504600; in the data active = response above about 15%;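 note: plate controls were DMSO for no effect and reference compound for full effect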); details: S. cerevisiae pHLuorin cytosolic pH, at 10 µM, stronger effect = higher value
[13] = tested on: anti-desmoglein-3 scFv antibody binding to human DSG3; assay: inhibitors of anti-DSG3 scFv binding to DSG3, pilot screen, biochemical, validation compound set, bead-based, flow cytometry (AID 588368;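 active = binding below the plate cutoff, the plate median minus 3 SD, with a reading above zero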;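 note: signal is the median channel fluorescence of bead-bound GFP antibody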); details: Protein G beads, DSG3-Fc, scFv-GFP binding, at 10 µM, stronger effect = lower value
[14] = inhibitors of fungal efflux pumps CDR1, CDR2, MDR1, pilot screen, validation compound set, multiplex, phenotypic (AID 588506;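 active = efflux inhibition above 0.42, the validation set average plus 4 SD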;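 note: Nile Red retained in cells so higher fluorescence means more efflux inhibition; 0 = negative control wells and 1 = enniatin B 25 µM full block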); details: S. cerevisiae pump-expressing triplex, Nile Red efflux flow cytometry; at 10 µM; stronger effect = higher value; the pumps come from Candida albicans
[15] = biological target: ATP-binding cassette sub-family B member 6 (Homo sapiens) (UniProt Q9NP58); assay: ABCB6 transporter inhibitors, pilot screen, K562-ABCB6 cells, flow cytometry, validation set (AID 588550;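 active = inhibition above the screen-wide mean plus 3 SD, about 51%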;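 note: 0% = DMSO wells and 100% = benzethonium chloride 70 µM positive control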); details: K562-ABCB6 porphyrin accumulation, 1 h, at 10 µM, stronger effect = higher value
Chain of ATP-binding cassette sub-family B member 6 (Homo sapiens) (Q9NP58 whole entry, looked up): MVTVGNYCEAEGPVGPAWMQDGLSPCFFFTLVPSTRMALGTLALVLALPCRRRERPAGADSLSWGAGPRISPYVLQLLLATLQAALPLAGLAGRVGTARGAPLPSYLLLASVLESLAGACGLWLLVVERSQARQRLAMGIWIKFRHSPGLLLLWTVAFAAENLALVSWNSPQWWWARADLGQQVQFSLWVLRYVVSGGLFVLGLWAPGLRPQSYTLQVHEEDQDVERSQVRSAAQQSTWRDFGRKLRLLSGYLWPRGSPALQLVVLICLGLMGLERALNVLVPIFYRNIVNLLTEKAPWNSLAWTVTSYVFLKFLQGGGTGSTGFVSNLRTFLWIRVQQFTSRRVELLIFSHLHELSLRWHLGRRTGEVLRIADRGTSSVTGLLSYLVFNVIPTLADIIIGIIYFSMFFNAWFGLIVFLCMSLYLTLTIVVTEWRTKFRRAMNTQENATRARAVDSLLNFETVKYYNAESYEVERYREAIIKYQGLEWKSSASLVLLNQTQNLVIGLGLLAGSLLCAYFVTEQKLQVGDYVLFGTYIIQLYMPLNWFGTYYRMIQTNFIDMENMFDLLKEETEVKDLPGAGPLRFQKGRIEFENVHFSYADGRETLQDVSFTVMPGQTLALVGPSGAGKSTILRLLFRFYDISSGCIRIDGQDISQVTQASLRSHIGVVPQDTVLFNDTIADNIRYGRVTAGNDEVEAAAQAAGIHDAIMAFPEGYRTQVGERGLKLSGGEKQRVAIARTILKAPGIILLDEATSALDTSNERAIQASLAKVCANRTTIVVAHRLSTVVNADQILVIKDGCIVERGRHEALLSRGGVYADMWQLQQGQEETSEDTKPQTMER

[16] = promoters of myeloid differentiation in arrested cells, primary screen, cell-based, GFP/MAC1 double positive, flow cytometry, validation set (AID 588685;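 active = differentiation response of at least 50%, scaled between solvent and reference control, from cells with both markers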;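 note: compound exposure lasts four days before antibody staining and flow analysis; 0% = DMSO wells and 100% = 5 µM fulvestrant positive control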); details: ER-HoxA9 marrow cells, stronger effect = higher value, normalized: vehicle 0, fulvestrant 100

| SMILES | percent of DMSO control GFP [1] | GFP response vs DMSO [2] | percent response of DMSO control [3] | GFP response vs DMSO [4] | GFP response, % of DMSO [5] | double positive events [6] | vesicle binding response [6] | inhibition [7] | superoxide response (% of plate) [8] | aptamer binding inhibition [9] | response [10] | inhibition [11] | response [12] | binding (% of control) [13] | efflux inhibition (fraction of control) [14] | inhibition [15] | differentiation response [16] |
| --- | --- | --- | --- | --- | --- | --- | --- | --- | --- | --- | --- | --- | --- | --- | --- | --- | --- |
| CC(=O)OC(C)C[N+](C)(C)C (stereo not drawn) | 103% (inactive) | 102% (inactive) | 96.4% (inactive) | 115% (inactive) | 124% (inactive) | 65.5% | 191% (inactive) | -7.08% (inactive) | 86.6% (inactive) | 5% (inactive) | -16.2% (inactive) | -17.2% (inactive) | 0.37% (inactive) | 107% (inactive) | 0 (inactive) | 6% (inactive) | 6.83% (inactive) |
| CC(=O)Nc1ccccc1C(=O)C(=O)Nc1ccccc1 | 99.1% (inactive) | 99.6% (inactive) | 99.6% (inactive) | 114% (inactive) | 97.5% (inactive) | 60.9% | 83.6% (inactive) | 6.4% (inactive) | 102% (inactive) | 1% (inactive) | -12.9% (inactive) | 35.2% (inactive) | -3.86% (inactive) | 95.3% (inactive) | -0.35 (inactive) | 2% (inactive) | 29.6% (inactive) |
| CO[C@H]1C=CO[C@@]2(C)Oc3c(C)c(O)c4c(O)c(c(C=NN5CCN(C)CC5)c(O)c4c3C2=O)NC(=O)C(C)=CC=C[C@H](C)[C@H](O)[C@@H](C)[C@@H](O)[C@@H](C)[C@H](OC(C)=O)[C@@H]1C | 93.3% (inactive) | 127% (inactive) | 93.9% (inactive) | 78.7% (inactive) | 98.2% (inactive) | 64.9% | 575% (inactive) | -46.9% (inactive) | 105% (inactive) | 3% (inactive) | 9.39% (inactive) | -2.48% (inactive) | -1.49% (inactive) | 99.2% (inactive) | 0.01 (inactive) | 12% (inactive) | 2.46% (inactive) |
| CC(C)CCn1c(N2CCc3ccccc3C2)nc2c1c(=O)[nH]c(=O)n2C | 92.6% (inactive) | 128% (inactive) | 108% (inactive) | 83.1% (inactive) | 83.3% (inactive) | 54.4% | 184% (inactive) | -6.15% (inactive) | 98% (inactive) | -2% (inactive) | -18.6% (inactive) | 2.58% (inactive) | 2.15% (inactive) | 104% (inactive) | -0.24 (inactive) | 12% (inactive) | -4.91% (inactive) |
| COc1cc(NC(=S)NC(=O)c2cccs2)ccc1NC(=O)C(C)C | 99.7% (inactive) | 108% (inactive) | 90.1% (inactive) | 124% (inactive) | 101% (inactive) | 66.4% | 265% (inactive) | -14.1% (inactive) | 113% (inactive) | 3% (inactive) | -2.44% (inactive) | -6.94% (inactive) | 1.32% (inactive) | 96.8% (inactive) | 0.05 (inactive) | 9% (inactive) | -28% (inactive) |
| COC(=O)C1=C(C)N(C)C(=S)NC1c1ccc(Cl)cc1 (stereo not drawn) | 99.8% (inactive) | 95.6% (inactive) | 98.6% (inactive) | 98% (inactive) | 88.8% (inactive) | 63% | 138% (inactive) | -2.43% (inactive) | 99.9% (inactive) | 3% (inactive) | -27.7% (inactive) | 0.15% (inactive) | 0.83% (inactive) | 97.9% (inactive) | -0.04 (inactive) | 7% (inactive) | -10.4% (inactive) |
| NC(=O)c1ccccc1O | 103% (inactive) | 108% (inactive) | 92.8% (inactive) | 95.8% (inactive) | 97.4% (inactive) | 64.5% | 199% (inactive) | 11.1% (inactive) | 95.9% (inactive) | -1% (inactive) | 6.88% (inactive) | 33.5% (inactive) | -2.79% (inactive) | 100% (inactive) | 1.03 (active) | 3% (inactive) | 10.3% (inactive) |
| O=C(N/C(=C/C=C\c1ccccc1)C(=O)N1CCOCC1)c1ccc(Br)cc1 | 98.4% (inactive) | 107% (inactive) | 100% (inactive) | 123% (inactive) | 115% (inactive) | 65.2% | 185% (inactive) | 2.29% (inactive) | 84.9% (inactive) | 1% (inactive) | -28% (inactive) | 6.94% (inactive) | 2.4% (inactive) | 103% (inactive) | 0.42 (inactive) | 2% (inactive) | -6.96% (inactive) |
| N/C(=N\OC(=O)/C=C/c1ccccc1)c1ccc(Br)cc1 | 103% (inactive) | 106% (inactive) | 107% (inactive) | 101% (inactive) | 94.2% (inactive) | 65% | 195% (inactive) | -3.57% (inactive) | 107% (inactive) | 3% (inactive) | 0.58% (inactive) | 40.4% (inactive) | -3.5% (inactive) | 100% (inactive) | -0.01 (inactive) | 13% (inactive) | -3.67% (inactive) |
